The values below come from PubChem BioAssay (NCI).

Test systems include NCI-H23 lung; NCI-H226 lung; NCI-H322M lung; HOP-62 NSCLC; NCI-H460 lung; HOP-92 NSCLC; NCI-H522 lung; A549/ATCC NSCLC; 786-0 renal; COLO 205 colon; DU-145 prostate; K-562 leukemia; MALME-3M melanoma; MDA-MB-231 breast; RXF 393 renal; SF-268 CNS; SF-295 CNS; SF-539 CNS; UACC-257 melanoma; M14 melanoma.
Holding throughout (experiment): NCI-60 one-dose screen, 48 h (100 = growth as untreated, 0 = no growth, -100 = all killed)
Common to all, as to settings: 10 µM unless noted

The panel holds about 83,000 compounds, 20% with a hit somewhere; the sample as a whole holds those more often.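 Interpretation: 100, growth as untreated; towards 0, rising growth inhibition; 0, no net growth; 0 to -100, cell death. Compounds scoring below 10 were considered active.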 Unmarked numbers belong to inactive results. Active and inactive are the calls of the source.

With `CC(C)C[C@@H](NC(=O)[C@@H](Cc1ccccc1)NC(=O)c1cnccn1)B1O[C@H]2[C@H](O)[C@@H](C(=O)NCCCC[C@@H]3NC(=O)[C@@H](Cc4ccccc4)NC(=O)[C@H](CC(=O)O)NC(=O)CNC(=O)[C@H](CCCN=C(N)N)NC3=O)O[C@@H](CN)[C@H]2O1`, the growth with NCI-H23 lung was -29.2% (active); with NCI-H226 lung, -45.8% (active); in the test on NCI-H322M lung it was 6.41% (active); with HOP-62 NSCLC it was -50.5% (active); with NCI-H460 lung it was -44.6% (active); in the test on HOP-92 NSCLC, -70.4% (active). In addition, the growth with NCI-H522 lung was -67.9% (active); with A549/ATCC NSCLC, -55.2% (active); in the test on 786-0 renal, -12.8% (active); in the test on COLO 205 colon it was -81.1% (active); in the test with DU-145 prostate it was -8.32% (active); in the test on K-562 leukemia, 2.76% (active). The growth in the test with MALME-3M melanoma was -20.6% (active); with MDA-MB-231 breast, -9.73% (active); in the test with RXF 393 renal, -85.9% (active); with SF-268 CNS it was -37.1% (active); in the test on SF-295 CNS, -73.5% (active); in the test with SF-539 CNS, -31.9% (active). The figures for the growth in the test with UACC-257 melanoma and in the test with M14 melanoma were -28% (active) and -0.783% (active), respectively.
In the case of `COc1cc(-c2cc3ncccc3c3nc(N)c4cccnc4c23)cc(OC)c1OC`, the growth was 24.5% with NCI-H23 lung; 38.7% with NCI-H226 lung; 44.3% with NCI-H322M lung; 27.3% with HOP-62 NSCLC; 3.55% (active) with NCI-H460 lung; 41.2% in the test with HOP-92 NSCLC. Besides, the growth with NCI-H522 lung was 17.4%; in the test with A549/ATCC NSCLC, 12.7%; in the test with 786-0 renal, 12.9%; in the test with COLO 205 colon, -15.6% (active); with DU-145 prostate it was 2.16% (active); in the test with K-562 leukemia, 16.3%. Moreover, the growth in the test with MALME-3M melanoma is 50.9%; in the test with MDA-MB-231 breast, 36.5%; in the test on RXF 393 renal, 10.9%; with SF-268 CNS it was 29.6%; in the test with SF-295 CNS, 12.4%; in the test on SF-539 CNS, -1.92% (active). Also, the values for the growth in the test with UACC-257 melanoma and with M14 melanoma were 44.3% and 4.68% (active), respectively.
In the case of `CC(=O)N1N=C(c2ccc(C)cc2)CC1c1ccc(Oc2ccc(Br)cc2)cc1` (stereo not given), the growth in the test on NCI-H23 lung was 83.1%; with NCI-H226 lung, 90.1%; with NCI-H322M lung, 73.9%; in the test on HOP-62 NSCLC, 83.6%; in the test on NCI-H460 lung, 98.4%; in the test with HOP-92 NSCLC, 89.4%. For the same molecule, the growth with NCI-H522 lung was 83.2%; in the test on A549/ATCC NSCLC, 81.5%; with 786-0 renal it was 80%; in the test with COLO 205 colon it was 97.7%; with DU-145 prostate, 91.4%; in the test on K-562 leukemia, 75.3%. The growth in the test on MALME-3M melanoma is 87.6%; with MDA-MB-231 breast, 85.7%; with RXF 393 renal, 92.8%; in the test with SF-268 CNS, 79.5%; in the test on SF-295 CNS it was 94.4%; in the test with SF-539 CNS it was 94.7%. Besides, the growth was 96% in the test on UACC-257 melanoma and 88.3% in the test on M14 melanoma.
For `O=C(/C=C/c1ccc2ccccc2c1)Nc1ncc(Cc2ccccc2)s1`, the growth is 80.3% in the test with NCI-H23 lung; 46% with NCI-H226 lung; 46.3% in the test on NCI-H322M lung; 56.7% with HOP-62 NSCLC; 30.8% in the test on NCI-H460 lung; 78.2% in the test with HOP-92 NSCLC. The growth in the test with NCI-H522 lung is 72.8%; in the test on A549/ATCC NSCLC, 21.6%; in the test on 786-0 renal, 34.2%; with COLO 205 colon, 55.8%; in the test on DU-145 prostate, 70.4%; in the test with K-562 leukemia it was 70.6%. The growth in the test with MALME-3M melanoma was 51%; in the test with MDA-MB-231 breast, 28.5%; in the test on RXF 393 renal, 93.3%; in the test on SF-268 CNS, 73.8%; in the test on SF-295 CNS, 36.8%; in the test on SF-539 CNS it was 78.2%. Moreover, the growth in the test with UACC-257 melanoma was 94.8%; with M14 melanoma it was 59.8%.
Regarding `N#CC1=C(N)Oc2c(c(N)nn2-c2ccccc2)C1c1ccc(Cl)cc1` (stereo not given), the growth with NCI-H23 lung was 93.4%; in the test with NCI-H226 lung it was 87.2%; in the test on NCI-H322M lung, 101%; with HOP-62 NSCLC it was 89.8%; in the test on NCI-H460 lung it was 103%; in the test on HOP-92 NSCLC, 92.7%. In addition, the growth was 87.6% in the test on NCI-H522 lung; 100% in the test with A549/ATCC NSCLC; 98.8% in the test on 786-0 renal; 106% in the test on COLO 205 colon; 99.6% in the test on DU-145 prostate; 106% in the test with K-562 leukemia. Besides, the growth was 106% in the test with MALME-3M melanoma; 87.5% in the test on MDA-MB-231 breast; 93.8% in the test with RXF 393 renal; 94.1% in the test with SF-268 CNS; 96.6% in the test on SF-295 CNS; 98.4% with SF-539 CNS. In addition, the growth was 105% in the test on UACC-257 melanoma and 103% in the test on M14 melanoma.
As for `CC1(C)c2ccccc2C(=O)C1(Br)Cc1ccccc1` (stereo not given), the growth with NCI-H23 lung was 74.1%; with NCI-H226 lung it was 94.1%; in the test on NCI-H322M lung it was 95.5%; in the test with HOP-62 NSCLC, 95%; with NCI-H460 lung it was 96.8%; with HOP-92 NSCLC it was 83%. Besides, the growth with NCI-H522 lung was 83.1%; with A549/ATCC NSCLC, 94.6%; in the test on 786-0 renal it was 81.7%; in the test on COLO 205 colon, 97.9%; with DU-145 prostate it was 92.5%; in the test on K-562 leukemia it was 42.7%. The growth in the test with MALME-3M melanoma was 121%; with MDA-MB-231 breast, 105%; in the test with RXF 393 renal it was 83.5%; with SF-268 CNS, 89.6%; in the test with SF-295 CNS, 85.7%; in the test on SF-539 CNS it was 89.9%. Further, the growth with UACC-257 melanoma was 99.4%; with M14 melanoma, 89.1%.
As to `Clc1ccccc1-c1nc(Nc2nc3ccccc3s2)nc(C(Cl)(Cl)Cl)n1`, the growth in the test with NCI-H23 lung was 76.4%; in the test on NCI-H226 lung it was 95%; with NCI-H322M lung, 24.6%; in the test with HOP-62 NSCLC, 40.5%; in the test on NCI-H460 lung it was 1.36% (active); with HOP-92 NSCLC it was 55.6%. For the same molecule, the growth in the test on NCI-H522 lung is 88.4%; in the test with A549/ATCC NSCLC, 18%; in the test with 786-0 renal, 75.8%; with COLO 205 colon, 10.9%; with DU-145 prostate, 15.9%; in the test on K-562 leukemia, 50.8%. Also, the growth is 79.6% in the test on MALME-3M melanoma; 14.5% in the test on MDA-MB-231 breast; 16.7% in the test on RXF 393 renal; 81.7% in the test with SF-268 CNS; 37.8% in the test on SF-295 CNS; 32.8% with SF-539 CNS. Also, the growth with UACC-257 melanoma is 83.9%; in the test with M14 melanoma, 80.1%.
